Rab9 prom act: Rab9 promoter activation | Huh7 Rab9 promoter-luciferase reporter, luminescence, 24 h | Potency, µM (doses to about 9.22 µM), inactives show at the highest dose activation, negative = inhibition, hits mostly activators | actives 2.8% (n = 320,000) | AID 485297; further: % of control where 0% means no effect; nearly all actives have a fitted effect of over 60% in size
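Steps: seed 1500 Huh7 Rab9-luc cells per well, rest 2 h at 37 °C; add compound in DMSO; incubate 24 h; add luciferase reagent, 10 min ambient; read luminescence.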
FLuc counter: inhibits or activates purified firefly luciferase, miR-21 counter-screen; Potency, µM (titrated, usually from 57.5 µM), for the others: at the top dose activity change, negative = inhibition, hits mostly inhibitors; purified FLuc, Km substrates, luminescence inhibition; P08659; actives 6.9% (n = 360,000);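 further: plate controls were vehicle for no effect and reference inhibitor for full effect; nearly all actives have a fitted effect of over 55% in size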
Target sequence (P08659 whole entry, looked up): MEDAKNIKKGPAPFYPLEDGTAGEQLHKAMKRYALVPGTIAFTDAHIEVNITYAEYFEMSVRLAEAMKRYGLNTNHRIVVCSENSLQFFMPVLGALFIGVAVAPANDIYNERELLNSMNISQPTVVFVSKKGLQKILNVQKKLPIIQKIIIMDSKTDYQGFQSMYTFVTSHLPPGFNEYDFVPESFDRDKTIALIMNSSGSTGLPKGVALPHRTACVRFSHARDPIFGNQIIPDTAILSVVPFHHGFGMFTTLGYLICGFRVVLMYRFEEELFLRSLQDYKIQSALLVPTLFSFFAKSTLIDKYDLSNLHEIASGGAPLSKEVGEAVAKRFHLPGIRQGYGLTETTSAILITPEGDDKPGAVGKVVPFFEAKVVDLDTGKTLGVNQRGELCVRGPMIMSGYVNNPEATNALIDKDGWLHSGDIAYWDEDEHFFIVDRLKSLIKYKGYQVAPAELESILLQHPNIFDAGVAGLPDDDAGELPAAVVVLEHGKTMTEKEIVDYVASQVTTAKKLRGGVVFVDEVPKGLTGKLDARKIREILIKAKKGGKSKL
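Purified P. pyralis luciferase (10nM final) with 10uM D-luciferin and 10uM ATP (Km levels) in 50mM Tris acetate pH 7.5, 10mM Mg acetate, 0.01% Tween-20, 0.05% BSA; qHTS 6-point titration, ~60 µM downward; luminescence read.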
SMN2 splice up: enhancers of SMN2 splice variant expression; HEK293 SMN2-luciferase splicing reporter, luminescence, 30-36 h; Potency, µM (top dose mostly 46.1 µM), for the others: top-dose activity change, positive = activation, actives largely listed as activators; actives 2.8% (n = 210,000); further: % of control where 0% means no effect; nearly all actives have a fitted effect of over 55% in size
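HEK293 cells carry an SMN2 minigene-luciferase reporter in which exon 7 inclusion puts luciferase in frame. Cells were seeded at 2000 cells/well, attached for 10-12 hours, then exposed to compounds for 30-36 hours at 37C before ONE-Glo luminescence.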
ELG1 genotoxic: genotoxicity induction in ELG1-luciferase HEK293T cells; HEK293T ELG1-luciferase reporter, luminescence, 16 h; actives 1.3% (n = 330,000); Potency, µM (doses to about 46 µM), for inactives: top-dose activity change, positive = activation, most hits filed as activators; further: % of control where 0% means no effect; nearly all actives have a fitted effect of over 60% in size
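DMSO vehicle served as control against compound-treated ELG1-luciferase HEK293T cells; exposure lasted 16 hr at 37 °C and 5% CO2, followed by ONE-Glo luminescence detection after 30 min.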
NPC1 promoter act: activates the NPC1 promoter | Potency, µM (doses to about 9.22 µM), without a hit: at the top dose activation, hits mostly activators | actives 2.4% (n = 320,000) | Huh7 NPC1 promoter luciferase reporter, 24 h | AID 485313; further: % of control where 0% means no effect; nearly all actives have a fitted effect of over 60% in size
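Luminescence from an NPC1 promoter-driven luciferase reporter in stably transfected Huh7 cells was measured after 24 h compound treatment at 37 °C, followed by 10 min ambient incubation with luciferase detection reagent.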
Starred values were filed as active, the others as inactive; [ ] = dose if it differs, or a comment. Compounds with a hit are over-represented: about 7.4% of the library has one in this group of screens. The call rests on the fitted dose curve; in most records, active means well fitted curve in the direction sought with a large enough effect; inconclusive means small, poorly fitted or top-dose-only effect, or another doubt; inactive means no such curve, though single readings can be large; an effect the other way counts as inactive or inconclusive. Potency means the concentration at half of the fitted maximal effect.

Screening O=C(Nc1cccc(Cl)c1)Nc1cccc(Cl)c1 returned Rab9 prom act 11%, FLuc counter inconclusive, SMN2 splice up -12%, ELG1 genotoxic -3% and NPC1 promoter act 13%.
`O=C(N/N=C/c1ccc(O)cc1)c1cccc(C(F)(F)F)c1` gave Rab9 prom act -3%, FLuc counter inconclusive, SMN2 splice up 6%, ELG1 genotoxic 9% and NPC1 promoter act 0%.
For CC(C(=O)NC1(C#N)CCCCC1)N(C)CC(=O)Nc1ccc(Cl)c(Cl)c1 (stereo not drawn) the results were Rab9 prom act -8%, FLuc counter -5%, ELG1 genotoxic -3% and NPC1 promoter act -3%.
Cc1ccc(-n2ncc3c(N(CC(C)C)CC(C)C)ncnc32)c(C)c1 was read as FLuc counter -10%.
Screening O=S(=O)(Nc1ccc(F)c(C(F)(F)F)c1)c1ccc(N2CCCCS2(=O)=O)cc1 returned FLuc counter -6%.
`Clc1ccc(-c2cn3cccnc3n2)cc1Cl` gave Rab9 prom act inconclusive, FLuc counter 17µM*, SMN2 splice up inconclusive, ELG1 genotoxic inconclusive and NPC1 promoter act inconclusive.
Screening Cc1ccc(NC(=S)N2CCc3[nH]c4ccccc4c3C2)cc1 returned Rab9 prom act 0%, FLuc counter -19%, ELG1 genotoxic 0% and NPC1 promoter act 1%.
Screening CSc1nc(-c2ccc(Cl)cc2)nn1S(=O)(=O)c1ccccc1 returned Rab9 prom act inconclusive, FLuc counter 13µM*, SMN2 splice up 13µM*, ELG1 genotoxic 18% and NPC1 promoter act inconclusive.
`CC(=O)c1c(C(C)=O)c(C)n(NC(=O)c2ccncc2)c1C` gave Rab9 prom act -2%, FLuc counter 5%, SMN2 splice up 25µM*, ELG1 genotoxic 3% and NPC1 promoter act -1%.
Clc1ccc(/C(Cc2nc3ccccc3[nH]2)=N\Nc2ccccc2)cc1 was read as Rab9 prom act 2.8µM*, FLuc counter 13µM*, ELG1 genotoxic inconclusive and NPC1 promoter act 3.5µM*.
Screening C[C@@]1(C(NS(=O)(=O)c2cccc3cccnc23)c2ccc(-c3ccccc3)cc2)C[C@H]1C1CCCCC1 (stereo partly drawn) returned SMN2 splice up -6%.
For O=C(/C=C/c1ccccc1[N+](=O)[O-])Nc1cccc(S(=O)(=O)NC2=NCCCCC2)c1 the results were ELG1 genotoxic 0%.
`Cc1cc2c(=O)oc(-c3ccc(Br)cc3)nc2s1` gave Rab9 prom act 21%, FLuc counter 1.9µM*, ELG1 genotoxic inconclusive and NPC1 promoter act 27%.
For C[C@H]1[C@H](C)CC[C@]2(C(=O)O)CC[C@]3(C)C(=CC[C@H]4[C@]3(C)C[C@@H](O)C3[C@](C)(CO)[C@H](O)[C@@H](O)C[C@]34C)[C@H]12 (stereo partly drawn) the results were SMN2 splice up -7%[9.22 µM].
CNc1nnc(-c2cc3cc(Cl)ccc3oc2=O)s1 was read as Rab9 prom act inconclusive, FLuc counter inconclusive, SMN2 splice up inconclusive, ELG1 genotoxic 18µM* and NPC1 promoter act inconclusive.
`C=CCc1cccc(C=Nc2cccn3cc(-c4ccccc4)nc23)c1O` gave Rab9 prom act inconclusive, FLuc counter -17%, SMN2 splice up 25µM*, ELG1 genotoxic inconclusive and NPC1 promoter act inconclusive.
`O=C(N/N=C/c1cccc(O)c1)c1cc(-c2ccc3c(c2)OCO3)n[nH]1` gave Rab9 prom act 1%, FLuc counter 5.4µM*, SMN2 splice up 8%, ELG1 genotoxic -2% and NPC1 promoter act -2%.
`CC(C)C(NC(=O)OCc1ccccc1)C(=O)OCC(=O)N1CCCCC1` (stereo not drawn) gave Rab9 prom act inconclusive, FLuc counter 17µM*, SMN2 splice up inconclusive, ELG1 genotoxic 21µM* and NPC1 promoter act 29%.
Screening Cc1ccc(NC(=O)c2ccc3c(c2)C(=O)N(Cc2cccnc2)C3=O)c(C)c1 returned Rab9 prom act -3%, FLuc counter 1%, SMN2 splice up -11%, ELG1 genotoxic 2% and NPC1 promoter act -1%.
`COc1ccc(-n2nc(C(=O)c3cccs3)cc(-c3nc4ccccc4[nH]3)c2=N)cc1` gave Rab9 prom act 0%, FLuc counter -1%, SMN2 splice up inconclusive, ELG1 genotoxic 23µM* and NPC1 promoter act -6%.
Screening CC1CCc2c(sc3nc(SCC(=O)NCc4ccco4)nc(N)c23)C1 (stereo not drawn) returned Rab9 prom act 3%, FLuc counter 4.8µM*, SMN2 splice up -21%, ELG1 genotoxic 14% and NPC1 promoter act 13%.
For O=C(COC(=O)COc1ccccc1[N+](=O)[O-])NCc1ccc2c(c1)OCO2 the results were ELG1 genotoxic -1%.
CC(C)(C)c1ccc(OCc2ccc(C(=O)N3CCOCC3)o2)cc1 was read as Rab9 prom act inconclusive, FLuc counter 15µM*, ELG1 genotoxic 13% and NPC1 promoter act inconclusive.
O=C(O)c1ccc2oc(SCC(=O)N3CCCCC3)nc2c1 was read as Rab9 prom act 2.5µM*, FLuc counter 17µM*, SMN2 splice up 13µM*, ELG1 genotoxic inconclusive and NPC1 promoter act 3.5µM*.
For N=c1cc(C2(O)CCCCC2)n2c(nc3ccccc32)s1 the results were Rab9 prom act 0.28µM*, FLuc counter 0.67µM*, SMN2 splice up -11%, ELG1 genotoxic 0.58µM* and NPC1 promoter act 0.28µM*.
For COC(=O)c1sc(NC(=O)COc2ccccc2)nc1C the results were Rab9 prom act inconclusive, FLuc counter 17µM*, SMN2 splice up 8%, ELG1 genotoxic 18µM* and NPC1 promoter act inconclusive.
Screening COc1cc(/C=N/Nc2cc(C)nc(N)n2)ccc1O returned Rab9 prom act -4%, FLuc counter 9.5µM*, ELG1 genotoxic inconclusive and NPC1 promoter act 2%.
For N#C/C(=C\c1ccc(OC(F)F)cc1)C(=O)N1CCCCC1 the results were Rab9 prom act -6%, FLuc counter 13µM*, ELG1 genotoxic 15% and NPC1 promoter act 0%.
For COc1cc(OC)c(NC(=O)CCn2cnc3onc(-c4ccc(F)cc4)c3c2=O)cc1Cl the results were FLuc counter -8%.
`COc1ccc(-c2nn(-c3ccccc3)cc2/C=C/C(=O)NCCCn2ccnc2)cc1OC` gave Rab9 prom act 4%, FLuc counter 27µM*, ELG1 genotoxic -10% and NPC1 promoter act 0%.
For O=c1cc(-c2ccccc2)[nH]n1-c1nc2ccccc2s1 the results were Rab9 prom act 8%, FLuc counter 17µM*, SMN2 splice up -1%, ELG1 genotoxic 8% and NPC1 promoter act 12%.
`COc1ccc2c(=O)c(C(=O)NCCc3ccccc3)c[nH]c2c1` gave Rab9 prom act inconclusive, FLuc counter 17µM*, ELG1 genotoxic 11% and NPC1 promoter act inconclusive.

Source: PubChem
